Screening data (PubChem BioAssay)
This is a sample that favours compounds with a hit; in the whole collection about 10% have one here.
HP1b binding inh: blocks HP1-beta chromodomain binding to methylated histone tails; Potency, µM (titrated, usually from 114 µM), without a hit: at the top dose activity change, negative = inhibition, actives largely listed as inhibitors; P83916; 0.56% of 390,000 active; AlphaScreen HP1-beta / biotin-H3K9me3 peptide binding; also: nearly all actives have a fitted effect of over 70% in size
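AlphaScreen: HP1-beta (50 nM) preformed 30 min with biotin-H3(1-18)K9me3 peptide (50 nM) in PBS pH 7.4, 0.01% Tween-20. Compound added for 30 min at RT, then streptavidin donor/nickel chelate acceptor beads (10 ug/mL) for 30 min.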
L3MBTL1 inh: inhibitors of human L3MBTL1. Q9Y468. AlphaScreen L3MBTL1–H3K9me1 peptide binding. Potency, µM (titrated, usually from 57.1 µM), inactives show at the highest dose activity, negative = inhibition, most hits filed as inhibitors. 0.66% of 230,000 active. AID 485360; also: % is scaled to controls: 0 for no effect and ±100 for the full control effect; nearly all actives have a fitted effect of over 60% in size
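L3MBTL1 (50 nM) pre-complexed 30 min with biotinylated H3(1-15)K9me1 peptide (75 nM), then compounds added for 30 min at room temperature; AlphaScreen streptavidin donor/nickel chelate acceptor beads (10 ug/mL final) read after 30 min dark incubation.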
JMJD2A Tudor inh: inhibitors of human JMJD2A Tudor domain; AlphaScreen JMJD2A-Tudor / H3K4me3 peptide binding; Potency, µM (series often up to 114 µM), for inactives: at the highest dose activity change, negative = inhibition, hits mostly inhibitors; 4.4% of 390,000 active; O75164; also: % is scaled to controls: 0 for no effect and ±100 for the full control effect; nearly all actives have a fitted effect of over 50% in size
Target sequence (O75164 whole entry, looked up, the tested form may be a part): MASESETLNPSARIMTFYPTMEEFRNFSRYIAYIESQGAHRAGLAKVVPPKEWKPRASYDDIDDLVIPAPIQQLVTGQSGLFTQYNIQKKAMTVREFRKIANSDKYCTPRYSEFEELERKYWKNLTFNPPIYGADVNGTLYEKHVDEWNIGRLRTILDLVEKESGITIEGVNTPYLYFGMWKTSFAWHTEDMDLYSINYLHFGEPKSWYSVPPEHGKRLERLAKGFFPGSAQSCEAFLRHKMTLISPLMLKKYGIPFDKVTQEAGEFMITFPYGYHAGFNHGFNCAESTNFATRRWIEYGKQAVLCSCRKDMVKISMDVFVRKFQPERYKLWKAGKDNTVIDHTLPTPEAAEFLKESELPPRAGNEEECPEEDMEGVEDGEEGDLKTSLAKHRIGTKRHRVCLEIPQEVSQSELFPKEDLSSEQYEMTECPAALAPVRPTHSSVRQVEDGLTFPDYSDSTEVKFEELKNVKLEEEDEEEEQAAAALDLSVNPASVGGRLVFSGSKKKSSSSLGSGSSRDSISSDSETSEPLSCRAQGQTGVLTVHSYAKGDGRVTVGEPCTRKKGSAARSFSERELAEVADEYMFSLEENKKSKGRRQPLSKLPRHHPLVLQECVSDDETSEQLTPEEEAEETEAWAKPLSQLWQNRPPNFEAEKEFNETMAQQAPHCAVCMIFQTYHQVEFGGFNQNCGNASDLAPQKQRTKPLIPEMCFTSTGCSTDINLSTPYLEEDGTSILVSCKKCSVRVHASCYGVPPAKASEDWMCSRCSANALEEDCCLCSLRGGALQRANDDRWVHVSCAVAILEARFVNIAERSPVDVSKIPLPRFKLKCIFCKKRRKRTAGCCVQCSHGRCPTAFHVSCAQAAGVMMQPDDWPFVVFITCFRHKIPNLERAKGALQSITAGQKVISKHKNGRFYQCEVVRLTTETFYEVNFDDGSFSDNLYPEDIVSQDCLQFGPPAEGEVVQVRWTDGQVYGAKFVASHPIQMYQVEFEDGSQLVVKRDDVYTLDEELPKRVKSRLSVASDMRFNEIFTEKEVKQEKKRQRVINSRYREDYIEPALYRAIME
GLS inh: inhibitors of human glutaminase (GLS). O94925. GLS enzymatic activity, qHTS titration. Potency, µM (highest dose often 45.5 µM), for the others: at the highest dose activity change, negative = inhibition, actives largely listed as inhibitors. 0.21% of 410,000 active. AID 624170; also: % is scaled to controls: 0 for no effect and ±100 for the full control effect
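hKGA in 45 mM KH2PO4 (pH 8.2), 0.02% Tween-20 with compound, then 1mM L-Glutamine (stock as added) plus glutamate oxidase/HRP/Amplex red coupling mix. Fluorescence read initially and after 30 min at RT; signal change reflects glutamate formation.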
BAZ2B inh: blocks human BAZ2B; Q9UIF8; AlphaScreen BAZ2B-H3K14Ac peptide displacement; Potency, µM (top dose mostly 114 µM), without a hit: top-dose activity change, negative = inhibition, usual class: inhibitors; 4.4% of 360,000 active; AID 504333; also: % is scaled to controls: 0 for no effect and ±100 for the full control effect; nearly all actives have a fitted effect of over 60% in size
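Inhibition is scored as reduced AlphaScreen emission. The BAZ2B/b-H3(5-23)K14Ac complex (50 nM each) in PBS pH 7.4, 0.01% Tween-20 meets compound (up to 110 uM) for 30 min at RT before bead addition.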
G9a inh: inhibitors of human histone lysine methyltransferase G9a; 8.8% of 350,000 active; Q96KQ7; G9a H3K9 monomethylation, AlphaScreen, 2 h; Potency, µM (titrated, usually from 102 µM), inactives show top-dose activity, negative = inhibition, most hits filed as inhibitors; also: % is scaled to controls: 0 for no effect and ±100 for the full control effect; nearly all actives have a fitted effect of over 75% in size
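Enzyme 20 nM + cpd, 15 min RT; add b-H3K9 pep 500 nM / SAM 20 uM; 2 h RT; anti-H3K9me1 Ab 0.5 ug/mL + SA donor / anti-rabbit acceptor beads 20 ug/mL each, 10 min; AlphaScreen read.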
* hit, by the source's call; [ ] = dose if it differs, or a comment. Calls follow the shape of the dose curve; as a rule, active = well fitted curve in the direction sought with a large enough effect; inconclusive = small, poorly fitted or top-dose-only effect, or another doubt; inactive = no such curve, though single readings can be large; an effect the other way counts as inactive or inconclusive. Potency is read from the fitted curve at half-maximal effect.

What do the screens show for `CCOC(=O)c1c(NC(=O)Cn2nc(C(F)F)cc2C(F)F)sc(C)c1C`?
HP1b binding inh: 27.0%; JMJD2A Tudor inh: -1.3%; GLS inh: 0.1%; BAZ2B inh: 2.3%; G9a inh: inconclusive

What do the screens show for `COc1ccc(-c2cc(=O)oc3cc(OC(C)C(=O)O)ccc23)cc1` (stereo unspecified)?
HP1b binding inh: 17.4%; L3MBTL1 inh: 4.2%; JMJD2A Tudor inh: -20.9%; GLS inh: 13.3%; BAZ2B inh: -38.8%; G9a inh: -5.0%[59 µM]

How did O=C(C[n+]1ccc(C(=O)N/N=C/c2ccc(OCc3ccccc3)cc2)cc1)c1ccccc1 do in these assays?
HP1b binding inh: 5.1%; JMJD2A Tudor inh: -34.5%; GLS inh: 18.1%; BAZ2B inh: 5.0%; G9a inh: inconclusive

What do the screens show for `CCN(c1cc(C)cc(C)c1)S(=O)(=O)c1nnc(NC(=O)c2ccccc2C)s1`?
HP1b binding inh: 21.1%; JMJD2A Tudor inh: -15.1%; GLS inh: 8.9%; BAZ2B inh: -6.4%; G9a inh: -24.5%[59 µM]

Results for CN(C)c1ccc(NC(=O)Cn2c(SCc3ccc(F)cc3)nc3ccncc32)cc1 ?
HP1b binding inh: 2.0%; JMJD2A Tudor inh: inconclusive; GLS inh: -4.7%; BAZ2B inh: inconclusive; G9a inh: 6.31µM*

How did CC(C)COc1ccc(C(=O)Nc2onc3c2CCCC3)cc1 do in these assays?
HP1b binding inh: 71.3%; JMJD2A Tudor inh: -12.2%; GLS inh: 1.8%; BAZ2B inh: 34.2%; G9a inh: inconclusive

What do the screens show for `COC(=O)c1c(C)n(-c2ccccc2)c2ccc(O)cc12`?
HP1b binding inh: -6.6%; L3MBTL1 inh: -13.5%; JMJD2A Tudor inh: inconclusive; GLS inh: 12.0%; BAZ2B inh: -34.9%; G9a inh: -3.2%[0.0925 µM]

How did Oc1ccc(O)c(-c2cnns2)c1 do in these assays?
HP1b binding inh: 8.91µM*; L3MBTL1 inh: -0.5%; JMJD2A Tudor inh: 3.16µM*; GLS inh: inconclusive; BAZ2B inh: -6.6%; G9a inh: inconclusive

What do the screens show for `Cc1cccc(C(=O)NCC(=O)N(C)CC(=O)Nc2ccc(N3CCOCC3)cc2)c1`?
HP1b binding inh: 24.5%; JMJD2A Tudor inh: 0.7%; GLS inh: -4.1%; BAZ2B inh: -15.7%; G9a inh: inconclusive

What do the screens show for `Cc1ccccc1OCCSc1nc(C)c(Cc2ccccc2)c(=O)[nH]1`?
HP1b binding inh: 31.7%; JMJD2A Tudor inh: -13.5%; GLS inh: 0.7%; BAZ2B inh: -5.9%; G9a inh: -23.3%[59 µM]

How did O=C(C#Cc1ccccc1)c1cccc([N+](=O)[O-])c1 do in these assays?
HP1b binding inh: 20.1%; JMJD2A Tudor inh: -13.6%; GLS inh: 57.0%; BAZ2B inh: inconclusive; G9a inh: 3.55µM*

How did O=C(CCNS(=O)(=O)c1ccc2[nH]c(=O)oc2c1)NCc1ccccc1 do in these assays?
HP1b binding inh: 48.4%; JMJD2A Tudor inh: -5.4%; GLS inh: -6.2%; BAZ2B inh: -13.8%; G9a inh: 5.7%

How did CCc1nn(CC(=O)NC(C)CCc2ccccc2)c(=O)c2cc3occc3n12 (stereo unspecified) do in these assays?
HP1b binding inh: -2.4%; JMJD2A Tudor inh: 44.7µM*; GLS inh: 6.2%; BAZ2B inh: -17.3%; G9a inh: 28.8%

Results for Cc1cc(C)c(-c2nc3ccccc3s2)[nH]1 ?
HP1b binding inh: -2.0%; JMJD2A Tudor inh: -21.2%; GLS inh: 9.8%; BAZ2B inh: -22.9%; G9a inh: 50.1µM*

How did Cc1ccccc1CNC(=O)Cc1ccc(NC(=O)N2CCCCc3ccccc32)cc1 do in these assays?
HP1b binding inh: inconclusive; JMJD2A Tudor inh: -23.3%; GLS inh: -9.2%; BAZ2B inh: -12.5%; G9a inh: 9.1%[59 µM]

How did COc1cccc(OCc2cc(C3Nc4ccccc4C(=O)N3c3ccccc3)ccc2OC)c1 (stereo unspecified) do in these assays?
HP1b binding inh: 17.6%[57 µM]; JMJD2A Tudor inh: -3.8%[57.1 µM]

How did CCC1CCc2[nH]nc(C(=O)O)c2C1 (stereo unspecified) do in these assays?
HP1b binding inh: 6.9%; JMJD2A Tudor inh: 50.1µM*; GLS inh: -2.3%; BAZ2B inh: inconclusive; G9a inh: 25.1µM*

Results for COC(=O)c1ccccc1NC(=S)N(Cc1ccc2c(c1)OCO2)Cc1cc2ccc(OC)cc2[nH]c1=O ?
HP1b binding inh: 28.2%; L3MBTL1 inh: -9.0%; JMJD2A Tudor inh: -27.3%[57.1 µM]; GLS inh: 1.8%; BAZ2B inh: inconclusive; G9a inh: 0.282µM*

What do the screens show for `COc1cc(OC)cc(OC(=O)c2cccc(S(=O)(=O)N3CCN(C)CC3)c2)c1`?
HP1b binding inh: 3.6%; L3MBTL1 inh: -4.0%; JMJD2A Tudor inh: -23.0%; GLS inh: -0.3%; BAZ2B inh: -7.9%; G9a inh: inconclusive

What do the screens show for `CCOCCCNC(=S)N1CCN(Cc2ccco2)CC1`?
HP1b binding inh: 39.8µM*; L3MBTL1 inh: -1.6%; JMJD2A Tudor inh: -100.0%; GLS inh: 2.2%; BAZ2B inh: 35.5µM*; G9a inh: 10µM*

What do the screens show for `CC(C)C(C(=O)Nc1sc2c(c1C#N)CCCCC2)N1C(=O)c2ccccc2C1=O` (stereo unspecified)?
HP1b binding inh: 11.4%; L3MBTL1 inh: -5.1%; JMJD2A Tudor inh: -28.3%; GLS inh: -9.5%; BAZ2B inh: 50.1µM*; G9a inh: inconclusive

How did O=C(O)C1CC=CCC1C(=O)NNc1ccccc1 (stereo unspecified) do in these assays?
HP1b binding inh: 4.5%; JMJD2A Tudor inh: 9.8%[57.1 µM]; GLS inh: -13.7%; BAZ2B inh: -11.0%; G9a inh: 14.1µM*

Results for CCOC(=O)c1cc(-c2ccc(F)cc2)n(CCC(=O)NCc2ccc(C)cc2)c1C ?
HP1b binding inh: -8.0%; JMJD2A Tudor inh: -33.0%; GLS inh: -10.2%; BAZ2B inh: -15.0%; G9a inh: -35.5%[59 µM]

What do the screens show for `O=C1CCCC2=C1Sc1ccccc1N2`?
HP1b binding inh: -21.4%; L3MBTL1 inh: -19.0%; JMJD2A Tudor inh: -35.9%; GLS inh: 12.6µM*; BAZ2B inh: 44.7µM*

What do the screens show for `Cc1cc(C)c2[nH]c(C(=O)Nc3ccc(F)cc3Br)cc2c1`?
HP1b binding inh: 3.5%; JMJD2A Tudor inh: -19.3%; GLS inh: 7.3%; BAZ2B inh: -8.7%; G9a inh: 50.1µM*
